Laboratory results published in ChEMBL document CHEMBL1961873, “Compounds: GSK PKIS; Assays: Nanosyn kinase panel” (2012).

Experiments:
[1] = target: Serine/threonine-protein kinase MRCK alpha (Homo sapiens) (UniProt Q5VT25); settings: at 0.1 µM
[2] = target: Serine/threonine-protein kinase MRCK alpha (Homo sapiens) (UniProt Q5VT25); settings: at 1 µM
[3] = target: Serine/threonine-protein kinase MRCK beta (Homo sapiens) (UniProt Q9Y5S2); settings: at 0.1 µM
[4] = target: Serine/threonine-protein kinase MRCK beta (Homo sapiens) (UniProt Q9Y5S2); settings: at 1 µM
[5] = target: Ribosomal protein S6 kinase alpha-5 (Homo sapiens) (UniProt O75582); settings: at 0.1 µM
[6] = target: Ribosomal protein S6 kinase alpha-5 (Homo sapiens) (UniProt O75582); settings: at 1 µM
[7] = target: Ribosomal protein S6 kinase alpha-4 (Homo sapiens) (UniProt O75676); settings: at 0.1 µM
[8] = target: Ribosomal protein S6 kinase alpha-4 (Homo sapiens) (UniProt O75676); settings: at 1 µM
[9] = target: Ribosomal protein S6 kinase beta-1 (Homo sapiens) (UniProt P23443); settings: at 0.1 µM
[10] = target: Ribosomal protein S6 kinase beta-1 (Homo sapiens) (UniProt P23443); settings: at 1 µM

Chain of Ribosomal protein S6 kinase beta-1 (Homo sapiens) (P23443 whole entry, looked up): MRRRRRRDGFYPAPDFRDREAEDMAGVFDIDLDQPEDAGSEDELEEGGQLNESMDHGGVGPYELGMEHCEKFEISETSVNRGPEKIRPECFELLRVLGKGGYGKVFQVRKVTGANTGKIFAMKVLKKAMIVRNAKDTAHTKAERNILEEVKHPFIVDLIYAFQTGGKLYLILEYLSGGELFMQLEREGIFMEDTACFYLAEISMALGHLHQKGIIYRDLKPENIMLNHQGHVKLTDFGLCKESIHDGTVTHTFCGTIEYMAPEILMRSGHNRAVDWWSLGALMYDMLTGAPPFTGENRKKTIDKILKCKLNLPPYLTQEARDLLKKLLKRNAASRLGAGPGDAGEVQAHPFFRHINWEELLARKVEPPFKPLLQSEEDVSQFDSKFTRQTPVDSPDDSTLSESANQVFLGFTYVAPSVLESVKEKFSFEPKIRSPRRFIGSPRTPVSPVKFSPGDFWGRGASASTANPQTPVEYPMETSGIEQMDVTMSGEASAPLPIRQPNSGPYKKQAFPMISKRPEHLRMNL
Chain of Serine/threonine-protein kinase MRCK beta (Homo sapiens) (Q9Y5S2 whole entry): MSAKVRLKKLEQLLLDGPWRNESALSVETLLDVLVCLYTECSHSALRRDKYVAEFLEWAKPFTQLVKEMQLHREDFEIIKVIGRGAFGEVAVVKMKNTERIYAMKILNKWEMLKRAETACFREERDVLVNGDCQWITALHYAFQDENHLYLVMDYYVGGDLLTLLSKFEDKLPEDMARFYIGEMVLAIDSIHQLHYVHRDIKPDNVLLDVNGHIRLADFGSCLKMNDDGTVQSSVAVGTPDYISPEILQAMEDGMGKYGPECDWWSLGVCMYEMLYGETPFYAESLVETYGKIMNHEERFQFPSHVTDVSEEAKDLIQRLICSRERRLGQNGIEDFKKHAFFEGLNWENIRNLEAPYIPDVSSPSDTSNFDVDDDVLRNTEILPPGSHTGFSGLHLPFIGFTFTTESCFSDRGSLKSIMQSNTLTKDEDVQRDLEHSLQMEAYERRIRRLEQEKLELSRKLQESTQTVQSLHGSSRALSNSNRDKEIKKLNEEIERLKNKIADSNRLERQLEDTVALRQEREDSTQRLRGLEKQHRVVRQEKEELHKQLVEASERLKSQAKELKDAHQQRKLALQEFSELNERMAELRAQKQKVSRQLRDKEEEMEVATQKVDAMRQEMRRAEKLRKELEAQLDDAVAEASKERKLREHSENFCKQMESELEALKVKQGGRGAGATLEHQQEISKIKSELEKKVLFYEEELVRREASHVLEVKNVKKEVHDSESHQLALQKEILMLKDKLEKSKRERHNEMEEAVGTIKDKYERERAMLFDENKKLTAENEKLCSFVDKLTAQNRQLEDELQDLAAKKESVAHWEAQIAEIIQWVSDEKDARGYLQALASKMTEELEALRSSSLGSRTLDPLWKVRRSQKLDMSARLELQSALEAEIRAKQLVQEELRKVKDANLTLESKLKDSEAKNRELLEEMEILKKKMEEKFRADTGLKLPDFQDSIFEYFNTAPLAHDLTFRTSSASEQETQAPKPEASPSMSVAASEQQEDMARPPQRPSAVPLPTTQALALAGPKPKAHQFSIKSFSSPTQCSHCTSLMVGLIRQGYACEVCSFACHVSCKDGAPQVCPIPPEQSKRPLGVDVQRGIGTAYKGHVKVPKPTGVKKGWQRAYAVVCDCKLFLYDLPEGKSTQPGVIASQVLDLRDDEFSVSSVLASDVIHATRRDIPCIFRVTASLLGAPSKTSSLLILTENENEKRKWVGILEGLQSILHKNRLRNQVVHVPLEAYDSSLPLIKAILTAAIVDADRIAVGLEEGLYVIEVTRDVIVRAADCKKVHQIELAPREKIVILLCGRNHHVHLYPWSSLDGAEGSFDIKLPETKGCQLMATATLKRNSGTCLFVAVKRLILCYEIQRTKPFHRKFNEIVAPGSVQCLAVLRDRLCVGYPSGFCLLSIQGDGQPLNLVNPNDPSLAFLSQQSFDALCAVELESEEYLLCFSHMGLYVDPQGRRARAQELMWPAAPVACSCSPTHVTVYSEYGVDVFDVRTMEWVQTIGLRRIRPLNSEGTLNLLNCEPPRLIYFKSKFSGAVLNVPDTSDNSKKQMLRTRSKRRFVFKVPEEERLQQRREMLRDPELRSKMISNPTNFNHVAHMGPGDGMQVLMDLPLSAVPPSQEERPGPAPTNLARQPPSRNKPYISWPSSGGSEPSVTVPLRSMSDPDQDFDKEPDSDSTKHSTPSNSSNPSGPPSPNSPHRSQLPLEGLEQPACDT
Chain of Serine/threonine-protein kinase MRCK alpha (Homo sapiens) (Q5VT25 whole entry): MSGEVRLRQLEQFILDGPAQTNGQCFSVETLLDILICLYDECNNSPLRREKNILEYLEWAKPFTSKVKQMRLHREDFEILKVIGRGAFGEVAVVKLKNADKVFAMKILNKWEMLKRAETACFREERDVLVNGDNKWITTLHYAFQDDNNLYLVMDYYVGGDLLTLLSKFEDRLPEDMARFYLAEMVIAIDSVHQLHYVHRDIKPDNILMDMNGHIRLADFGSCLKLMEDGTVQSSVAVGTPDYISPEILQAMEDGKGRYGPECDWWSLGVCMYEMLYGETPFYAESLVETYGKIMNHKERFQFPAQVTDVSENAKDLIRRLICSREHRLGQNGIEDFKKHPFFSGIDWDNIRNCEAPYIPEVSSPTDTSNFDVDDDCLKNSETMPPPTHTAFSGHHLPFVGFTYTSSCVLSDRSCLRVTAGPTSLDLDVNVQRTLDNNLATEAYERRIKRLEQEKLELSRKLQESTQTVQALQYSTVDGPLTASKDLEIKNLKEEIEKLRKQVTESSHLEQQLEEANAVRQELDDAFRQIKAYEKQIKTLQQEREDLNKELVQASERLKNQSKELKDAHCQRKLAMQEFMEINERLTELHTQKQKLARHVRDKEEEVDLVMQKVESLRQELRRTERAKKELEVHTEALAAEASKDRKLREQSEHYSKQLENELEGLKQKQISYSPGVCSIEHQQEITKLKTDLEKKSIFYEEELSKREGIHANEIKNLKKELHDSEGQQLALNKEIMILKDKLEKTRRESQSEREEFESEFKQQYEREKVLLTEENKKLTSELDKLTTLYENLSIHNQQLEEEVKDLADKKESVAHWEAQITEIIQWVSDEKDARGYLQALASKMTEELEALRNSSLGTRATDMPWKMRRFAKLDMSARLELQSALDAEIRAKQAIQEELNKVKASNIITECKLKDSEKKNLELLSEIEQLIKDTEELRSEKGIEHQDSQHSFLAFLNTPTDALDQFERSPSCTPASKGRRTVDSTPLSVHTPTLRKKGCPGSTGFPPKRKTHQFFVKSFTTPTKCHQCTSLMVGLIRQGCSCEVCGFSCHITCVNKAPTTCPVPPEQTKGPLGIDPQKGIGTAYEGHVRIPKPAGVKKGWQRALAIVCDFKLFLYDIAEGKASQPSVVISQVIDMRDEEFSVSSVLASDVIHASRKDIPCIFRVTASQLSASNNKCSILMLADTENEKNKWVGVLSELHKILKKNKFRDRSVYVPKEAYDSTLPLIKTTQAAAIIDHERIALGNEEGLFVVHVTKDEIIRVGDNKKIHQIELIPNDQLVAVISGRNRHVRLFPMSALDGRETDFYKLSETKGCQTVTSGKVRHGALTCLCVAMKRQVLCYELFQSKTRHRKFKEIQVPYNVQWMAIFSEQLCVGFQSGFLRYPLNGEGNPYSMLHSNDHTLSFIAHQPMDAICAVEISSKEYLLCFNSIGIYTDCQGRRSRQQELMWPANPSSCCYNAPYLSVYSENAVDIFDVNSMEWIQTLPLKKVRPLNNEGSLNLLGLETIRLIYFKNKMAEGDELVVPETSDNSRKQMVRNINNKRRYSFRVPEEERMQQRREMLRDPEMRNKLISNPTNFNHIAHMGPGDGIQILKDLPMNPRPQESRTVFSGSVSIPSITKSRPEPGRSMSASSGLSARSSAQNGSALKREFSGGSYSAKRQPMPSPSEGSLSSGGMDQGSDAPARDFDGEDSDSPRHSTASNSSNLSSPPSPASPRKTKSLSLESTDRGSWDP
Chain of Ribosomal protein S6 kinase alpha-5 (Homo sapiens) (O75582 whole entry, looked up): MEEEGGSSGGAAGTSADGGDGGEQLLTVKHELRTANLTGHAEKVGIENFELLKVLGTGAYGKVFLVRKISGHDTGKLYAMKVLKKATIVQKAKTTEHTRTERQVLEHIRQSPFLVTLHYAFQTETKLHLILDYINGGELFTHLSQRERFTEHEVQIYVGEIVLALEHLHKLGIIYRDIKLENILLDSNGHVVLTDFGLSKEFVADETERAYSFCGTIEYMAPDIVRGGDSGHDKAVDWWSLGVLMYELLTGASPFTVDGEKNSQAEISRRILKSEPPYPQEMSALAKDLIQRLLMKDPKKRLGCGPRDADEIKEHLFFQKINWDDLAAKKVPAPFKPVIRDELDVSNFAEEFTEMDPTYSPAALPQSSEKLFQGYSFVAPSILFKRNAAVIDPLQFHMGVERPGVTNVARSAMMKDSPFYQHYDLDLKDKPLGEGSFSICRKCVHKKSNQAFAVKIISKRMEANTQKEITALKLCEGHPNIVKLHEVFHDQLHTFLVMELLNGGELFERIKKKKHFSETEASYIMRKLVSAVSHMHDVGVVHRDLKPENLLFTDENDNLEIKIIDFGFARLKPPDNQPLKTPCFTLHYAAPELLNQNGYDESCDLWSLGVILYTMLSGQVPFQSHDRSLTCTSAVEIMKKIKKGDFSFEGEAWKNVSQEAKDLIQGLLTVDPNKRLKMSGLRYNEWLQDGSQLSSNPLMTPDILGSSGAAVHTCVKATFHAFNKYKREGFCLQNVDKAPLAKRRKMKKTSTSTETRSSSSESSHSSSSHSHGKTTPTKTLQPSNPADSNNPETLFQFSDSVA

Row | Compound | inhibition [1] [%] | inhibition [2] [%] | inhibition [3] [%] | inhibition [4] [%] | inhibition [5] [%] | inhibition [6] [%] | inhibition [7] [%] | inhibition [8] [%] | inhibition [9] [%] | inhibition [10] [%]
1 | O=C(Nc1n[nH]c2cc(-c3cc(F)ccc3F)ccc12)C1CC1 | -0.78 | -3.13 | -0.23 | -0.47 | 1.91 | 1.12 | 1.8 | 3.08 | 1.01 | 1.58
2 | COc1cc(N2CCN(C(C)C)CC2)ccc1Nc1nc(Nc2ccc(F)cc2C(=O)NC[C@@H](O)CO)c2cc[nH]c2n1 | -0.84 | 3.26 | -0.21 | -1.04 | 2.19 | 2.99 | 3.14 | 4.18 | 1.29 | 2.5
3 | C[C@@H](Oc1cc(-n2cnc3ccc(OC4CCN(C)CC4)cc32)sc1C(N)=O)c1ccccc1Cl | 0.03 | 5.65 | 0.19 | 2.98 | 2.31 | 1.66 | 2.84 | 5.67 | 1.64 | 5.01
4 | FC(F)(F)c1cccc(Nc2nccc(-c3cnn4nc(-c5ccccc5)ccc34)n2)c1 | -4.69 | -0.12 | 0.14 | 0.03 | 1.36 | 0.17 | 1.71 | 0.86 | 1.59 | 0.67
5 | CCc1nccc2c1nc(-c1nonc1N)n2CC | 0.8 | 1.36 | 0.74 | 3.39 | 6.51 | 37.7 | 2.18 | 19.5 | 10.5 | 49.6
6 | CN(c1ccc(NC(=O)Nc2c(Cl)cccc2Cl)cc1)c1ccnc(Nc2cccc(CS(C)(=O)=O)c2)n1 | 1.56 | 2.97 | 0.43 | 0.92 | 2.92 | 4.25 | 2.24 | 4.1 | -1.3 | 2.4
7 | COc1cc2ncn(-c3cc(OCc4ccccc4C(F)(F)F)c(C(C)=O)s3)c2cc1OC | -2.12 | 1.84 | 0.33 | 0.86 | 1.02 | -0.03 | 1.45 | 3.01 | 0.79 | 0.12
8 | COc1cccc(-n2cnc3c(N/N=C/c4ccncc4)ncnc32)c1 | 1.59 | 3.69 | 0.38 | 0.7 | -0.31 | 1.02 | 2.44 | 3.95 | -0.32 | 1.15
9 | CS(=O)(=O)CCNCc1ccc(-c2ccc3ncnc(Nc4ccc(OCc5ccccc5)c(Br)c4)c3c2)o1 | -6.6 | -3.23 | -0.18 | -0.76 | 1.16 | -1.75 | 2.02 | 0.82 | 0.95 | 0.5
10 | O=C(Nc1n[nH]c2nc(-c3ccc(O)cc3)c(Br)cc12)C1CC1 | 1.56 | 13.5 | 1.77 | 15.5 | 5.22 | 13.6 | 2.78 | 6.3 | 2.07 | 6.85
11 | CN(C)c1ccc2c(c1)/C(=C/Nc1ccc(S(N)(=O)=O)cc1)C(=O)N2 | 0.22 | 4.01 | 1.12 | 2.85 | 3.06 | 4.05 | 1.96 | 3.55 | 0.19 | 3.09
12 | NC(=O)Cc1ccccc1Oc1nccc(-c2c(-c3ccc(F)cc3)ncn2C2CCNCC2)n1 | 0.16 | -0.52 | -0.05 | 1.05 | 2.22 | 1.53 | -1.39 | 1.64 | 0.73 | 1.27
13 | Fc1ccc(-c2c(-c3ccncc3)nc3n2CCS3)cc1 | 1.61 | 5.14 | 2.15 | 9.93 | 3.9 | 8.14 | 4.42 | 8.86 | 0.97 | 2.52
14 | Cc1ccc(NC(=O)c2ccoc2)cc1-c1ccc(C(=O)NCC2CC2)cc1 | -2.51 | -2.81 | -0.56 | -1.77 | 0.76 | -1.39 | 1.78 | -0.44 | -0.57 | -1.48
15 | Cc1ccc(C(=O)NC(C)C)cc1-c1ccc(C(=O)NCC2CC2)cc1 | 0.02 | -2.08 | 0.15 | 0.39 | -3.69 | -3.9 | -1.65 | -2.17 | -2.1 | -2.29
16 | Fc1ccc(-c2ncn(C3CCNCC3)c2-c2ccnc(Oc3ccc(Oc4ccccc4)cc3)n2)cc1 | 5.81 | 7.37 | -0.26 | 1.5 | 10.2 | 11.9 | 2.53 | 5.09 | 2.41 | 4.57
17 | CS(=O)(=O)CCNCc1cc(-c2cc3c(Nc4ccc(OCc5cccc(F)c5)c(Cl)c4)ncnc3s2)cs1 | 2.36 | 5.45 | -0.63 | 2.8 | 2.17 | 1.79 | 3.41 | 4.94 | 2.17 | 4.75
